Screens: PubChem, several laboratories
STAT3 inh – STAT3 signaling inhibition; AID 862; U3A cells, IL-6 STAT3-luciferase reporter, luminescence; host cell line lacks STAT1; inhibition, % at 5.5 µM; actives 0.89% (n = 190,000);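 active = inhibition above the mean inhibition across all screened compounds plus 3 SD, cut at about 44% in these data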;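 also: 0% = DMSO only wells and 100% = 100 µM nifuroxazide control wells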
PPC-1+TRAIL kill – compounds killing PPC-1 cancer cells with TRAIL present (potentiator screen, no TRAIL-free arm). cell killing (% activity), % at 4 µM or 5 µM. actives 0.41% (n = 220,000). PPC-1 cells + TRAIL, ATPLite viability luminescence;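 active = cell killing above 50% in the first pass at 4 µM, then a duplicate retest at 5 µM averaging 50% or more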;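 also: plate controls were cells with TRAIL plus DMSO for no effect and medium-only wells lacking cells for full effect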
HSP90 refold inh – blocks HSP90-mediated luciferase refolding in reticulocyte lysate; actives 0.91% (n = 290,000); Rabbit reticulocyte lysate, luciferase refolding luminescence, 3 h; inhibition, % at 5.6 µM;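 active = inhibition above the screen-wide mean plus 3 SD, computed separately per campaign, cut at about 16% in these data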;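 also: 0% = DMSO wells and 100% = 60 µM geldanamycin wells; inhibitors lower the luminescence because luciferase stays unfolded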
TRAIL sens C8 – sensitizes caspase-8 expressing cells to TRAIL; AID 624354; inhibition (viability loss, TRAIL sensitization), % at 10 µM; actives 1% (n = 360,000); NB7+C8 cells + TRAIL, ATPlite viability luminescence;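 active = compounds causing at least 50% loss of cell viability in the single-dose screen, relative to plate controls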
HSF1 inh – HSF1 inhibition; NIH3T3-HGL HSE-luciferase, MG132-induced, luminescence 8 h; active compounds read low; activity change, negative = inhibition, % at 7.5 µM (by protocol); actives 0.77% (n = 300,000); AID 2098;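 active = more than half of replicate wells show activity change below -50%, luminescence cut by over half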;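 also: luciferase reports HSF-1 transcriptional activity via heat shock element; 0% = median of DMSO wells and -100% = zero luminescence signal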
STAT1 blocker – reduces IFN-gamma driven STAT1 reporter signal | NIH 3T3 STAT1-luciferase reporter, luminescence | inhibition, % at 5.5 µM | actives 0.35% (n = 200,000) | AID 920;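 active = inhibition above a set limit, the mean inhibition across all tested compounds plus 3 SD, cut at about 34% in these data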;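 also: 0% = IFN-gamma with DMSO and 100% = IFN-gamma with 300 µM nifuroxazide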
The depositor's hits bear a star; / = no result shown. Only some compounds are listed: those with a hit (about 2.4% of all), similar ones and a draw of the others.

SMILES	STAT3 inh	PPC-1+TRAIL kill	HSP90 refold inh	TRAIL sens C8	HSF1 inh	STAT1 blocker
CCOC(=O)[C@]12Cc3cc4ccccc4cc3[C@H]1N(Cc1ccccc1)C(=O)c1ccccc12	/	/	/	66.7*	/	/
COc1ccc(-n2nc(C(=O)NCC(=O)N3CCC4(CC3)OCCO4)c3ccccc3c2=O)c(OC)c1	/	/	4.1	55.1*	4.7	/
c1ccc(CNCCc2c[nH]c3ccccc23)cc1	/	/	2.4	-5.2	-3.7	/
CNC(=O)c1cccn(Cc2ccc(C(F)(F)F)cc2)c1=O	46.3*	-0.4	3.1	12.2	15.5	37.1*
CC1OC(OC2C(O)CC(OC3C(O)CC(OC4CCC5(C)C(CCC6C5CCC5(C)C(C7=CC(=O)OC7)C(O)CC65O)C4)OC3C)OC2C)CC(O)C1O (stereo not drawn)	/	/	/	60.5*	/	/
CC/C(=N\Nc1ccccc1)c1c(O)n(-c2ccc(OC)cc2)c(=O)[nH]c1=O	/	4.1	0.0	-2.3	/	/
CCOc1ccc(-c2c(C)n(-c3ccc(OCC)cc3)c3[n+]2CCCCC3)cc1	/	48.0	7.5	51.7*	-9.2	/
O=C(O)C1C2CCC(O2)C1C(=O)Nc1ccc(F)c(F)c1 (stereo not drawn)	/	/	-4.5	3.5	-8.6	/
O=C1NC2C(O)C(O)C(O)C(O)C2c2cc3c(c(O)c21)OCO3 (stereo not drawn)	/	/	/	44.9	88.6*	/
CC(=O)c1c(C)n(CCCOC(C)C)c2ccc(O)cc12	13.5	-13.5	-1.4	-12.7	-55.9*	4.9
COc1cccc2c1C(=O)c1c(O)c3c(c(O)c1C2=O)CC(O)(C(C)=NO)CC3OC1CC(N)C(O)C(C)O1 (stereo not drawn)	/	/	/	53.4*	/	/
CCCCCCCCCCCCCCCC[N+](C)(C)C	/	/	/	85.0*	-2.2	/
CCOC(=O)[C@]12Cc3cc(OC)ccc3[C@H]1N(C(C)C)C(=O)c1cc(OC)ccc12	/	/	/	54.6*	/	/
Cc1ccc(NC2=NCCCS2)cc1Cl	/	/	-1.9	1.6	-8.5	/
COC(=O)C1=C(c2ccc(F)cc2OCc2ccccc2)C[C@@H]2CC[C@H]1N2C(=O)NCCCOC(C)C	/	/	/	2.0	/	/
COc1ccc(C[C@H]2NC[C@H](O)[C@H]2OC(C)=O)cc1	/	/	/	86.0*	-74.7*	/
O=[N+]([O-])c1ccc(C2[C@H]3C(c4ccccc4)=NC4(CCCCC4)N23)cc1 (stereo partly drawn)	3.6	19.4	-0.3	10.4	1.1	4.7
C=CCNC(=O)c1c(N)n(Cc2ccco2)c2nc3ccccc3nc12	-5.1	-25.9	5.1	-3.2	97.3	0.5
CC(=O)O[C@@]12CO[C@@H]1C[C@H](OC1OCC(O)C(O)C1O)[C@@]1(C)C(=O)[C@H](O)C3=C(C)[C@@H](OC(=O)[C@H](O)[C@@H](NC(=O)c4ccccc4)c4ccccc4)C[C@@](O)([C@@H](OC(=O)c4ccccc4)C12)C3(C)C (stereo partly drawn)	/	/	-6.1	13.1	-3.9	/
COc1cc(OC)c2c(c1)OCC1CON(C)C21 (stereo not drawn)	10.8	8.1	-4.0	18.2	-78.0*	-2.7
CC(=O)OC1(c2ccccc2)CCN(C)C2CCCCC21 (stereo not drawn)	6.2	39.4	1.6	-15.3	-52.2*	1.4
OC1/C(=C/c2ccccc2C(F)(F)F)N2CCC1CC2 (stereo not drawn)	-0.2	17.3	-2.7	-3.2	-77.9*	2.4
O=c1[nH]c(=O)n(Cc2ccccc2)c(O)c1C=NCCN1CCNCC1	5.4	28.8	-1.5	-19.1	-84.8*	2.1
CCOC(=O)[C@]12Cc3cc(OC)ccc3[C@H]1N(Cc1ccccc1)C(=O)c1cc(OC)ccc12	/	/	/	12.5	/	/
CN1CCN(Cc2ccc3ccccc3c2)CC1	/	/	-0.2	-2.4	-5.9	/
O=c1[nH]c2ccccc2n1C1CCN(C(c2cc3ccccc3o2)c2nnnn2Cc2ccccc2)CC1 (stereo not drawn)	/	/	/	86.6*	/	/
CC(=O)OC1CC(OC2C(O)CC(OC3C(O)CC(OC4CCC5(C)C(CCC6C5CCC5(C)C(C7=CC(=O)OC7)C(O)CC65O)C4)OC3C)OC2C)OC(C)C1OC1OC(CO)C(O)C(O)C1O (stereo not drawn)	/	/	/	62.5*	/	/
CC(=O)N(C)CC#CCN1CCC(O)CC1	/	/	/	-17.7	-10.7	/
